Test results published in PubChem BioAssay AID1159580 (chemical genetic matrix, 2015).
Several values for one entry are separate records, joined by “and”; a condition that tells them apart may be missing. Equal values may be shown once. In all, about 5,500 compounds went through this assay and about 2,000 (36%) were called active. Inconclusive results (about 18%) are left out. Cut-off read from the data, not from the text of the source: active = normalized growth mostly below about 0.91 (no sharp cut-off); inconclusive = no clear call, values can overlap the other calls; inactive = mostly above about 0.92. The list shows a part of the results.

Test: chemical genetic growth profiling, strain panel (AID 1159580);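 note: tested at 20 µM; growth read once vehicle control cultures reached saturation at 30 °C; 1 = growth at the plate median or of vehicle wells; lower values mean less growth of the strain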
Conditions: growth OD

Measured: normalized growth

CC1(C)NC(=O)N(c2ccc([N+](=O)[O-])c(C(F)(F)F)c2)C1=O
inactive: S. cerevisiae deletion strains, locus YJR075W, strain HOC1, active compounds read low 1.01 | S. cerevisiae deletion strains, locus YKL009W, strain mrt4, active compounds read low 0.969 | S. cerevisiae deletion strains, locus YKL068W, active compounds read low 0.992 | S. cerevisiae deletion strains, locus YKL085W, strain MDH1 (second series), active compounds read low 0.988 | S. cerevisiae deletion strains, locus YKL085W, strain MDH1, active compounds read low 0.988 | S. cerevisiae deletion strains, locus YKL160W, strain elf1, active compounds read low 0.988 | S. cerevisiae deletion strains, locus YKL190W, strain CNB1, active compounds read low 1.01 | S. cerevisiae deletion strains, locus YKR001C, strain vps1, active compounds read low 0.975 | S. cerevisiae deletion strains, locus YKR026C, strain gcn3, active compounds read low 0.984 | S. cerevisiae deletion strains, locus YKR091W, strain srl3, active compounds read low 0.989 | S. cerevisiae deletion strains, locus YLL001W, strain dnm1, active compounds read low 0.986 | S. cerevisiae deletion strains, locus YLL026W, active compounds read low 0.98 | S. cerevisiae deletion strains, locus YLL041C, strain sdh2, active compounds read low 0.988 | S. cerevisiae deletion strains, locus YLR027C, strain aat2, active compounds read low 0.986 | S. cerevisiae deletion strains, locus YLR039C, strain RIC1, active compounds read low 0.984 | S. cerevisiae deletion strains, locus YLR058C, strain SHM2, active compounds read low 1.02 | S. cerevisiae deletion strains, locus YLR102C, strain apc9, active compounds read low 0.965 | S. cerevisiae deletion strains, locus YLR113W, strain HOG1, active compounds read low 1.03 | S. cerevisiae deletion strains, locus YLR221C, strain rsa3, active compounds read low 0.98 | S. cerevisiae deletion strains, locus YLR258W, strain gsy2, active compounds read low 0.984 | S. cerevisiae deletion strains, locus YLR262C, strain YPT6 (second series), active compounds read low 0.94 | S. cerevisiae deletion strains, locus YLR262C, strain YPT6, active compounds read low 0.988 | S. cerevisiae deletion strains, locus YLR268W, strain sec22, active compounds read low 0.974 | S. cerevisiae deletion strains, locus YLR320W, strain mms22, active compounds read low 0.995 | S. cerevisiae deletion strains, locus YLR330W, strain CHS5, active compounds read low 1.01 | S. cerevisiae deletion strains, locus YLR342W, strain FKS1 (second series), active compounds read low 1.03 | S. cerevisiae deletion strains, locus YLR342W, strain FKS1, active compounds read low 0.983 | S. cerevisiae deletion strains, locus YLR357W, strain rsc2, active compounds read low 0.98 | S. cerevisiae deletion strains, locus YLR370C, strain arc18, active compounds read low 0.971 | S. cerevisiae deletion strains, locus YLR371W, strain rom2, active compounds read low 0.98 | S. cerevisiae deletion strains, locus YLR384C, strain iki3, active compounds read low 0.989 | S. cerevisiae deletion strains, locus YLR418C, strain cdc73, active compounds read low 0.942 | S. cerevisiae deletion strains, locus YML016C, strain PPZ1, active compounds read low 1.02 | S. cerevisiae deletion strains, locus YML032C, strain rad52, active compounds read low 0.986 | S. cerevisiae deletion strains, locus YML120C, strain ndi1, active compounds read low 0.991 | S. cerevisiae deletion strains, locus YML124C, strain tub3, active compounds read low 0.981 | S. cerevisiae deletion strains, locus YMR058W, strain fet3, active compounds read low 0.987 | S. cerevisiae deletion strains, locus YMR078C, strain ctf18, active compounds read low 0.988 | S. cerevisiae deletion strains, locus YMR125W, strain sto1, active compounds read low 0.972 | S. cerevisiae deletion strains, locus YMR129W, active compounds read low 0.986 | S. cerevisiae deletion strains, locus YMR205C, strain PFK2, active compounds read low 0.972 | S. cerevisiae deletion strains, locus YMR223W, strain ubp8, active compounds read low 0.983 | S. cerevisiae deletion strains, locus YMR231W, strain pep5, active compounds read low 0.981 | S. cerevisiae deletion strains, locus YMR263W, strain SAP30, active compounds read low 1 | S. cerevisiae deletion strains, locus YMR307W, strain GAS1, active compounds read low 1.01 and 0.988 | S. cerevisiae deletion strains, locus YNL067W, strain RPL9B, active compounds read low 0.987 | S. cerevisiae deletion strains, locus YNL071W, strain lat1, active compounds read low 0.996 | S. cerevisiae deletion strains, locus YNL128W, strain TEP1, active compounds read low 1 | S. cerevisiae deletion strains, locus YNL153C, strain GIM3, active compounds read low 1.01 | S. cerevisiae deletion strains, locus YNL175C, strain NOP13, active compounds read low 0.979 | S. cerevisiae deletion strains, locus YNL183C, strain NPR1, active compounds read low 0.946 | S. cerevisiae deletion strains, locus YNL197C, strain WHI3, active compounds read low 0.968 | S. cerevisiae deletion strains, locus YNL209W, strain ssb2, active compounds read low 0.988 | S. cerevisiae deletion strains, locus YNL224C, strain SQS1, active compounds read low 0.991 | S. cerevisiae deletion strains, locus YNL233W, strain BNI4, active compounds read low 1.01 | S. cerevisiae deletion strains, locus YNL248C, strain rpa49, active compounds read low 0.98 | S. cerevisiae deletion strains, locus YNL250W, strain rad50, active compounds read low 0.987 | S. cerevisiae deletion strains, locus YNL271C, strain bni1, active compounds read low 0.966 | S. cerevisiae deletion strains, locus YNL298W, strain CLA4, active compounds read low 0.975 | S. cerevisiae deletion strains, locus YNL307C, strain MCK1, active compounds read low 0.98 | S. cerevisiae deletion strains, locus YNL322C, strain KRE1 (second series), active compounds read low 0.991 | S. cerevisiae deletion strains, locus YNL322C, strain KRE1, active compounds read low 1.01 and 0.995 | S. cerevisiae deletion strains, locus YNR049C, strain mso1, active compounds read low 0.984 | S. cerevisiae deletion strains, locus YNR052C, strain pop2, active compounds read low 0.977 | S. cerevisiae deletion strains, locus YOL006C, strain TOP1, active compounds read low 0.959 | S. cerevisiae deletion strains, locus YOL012C, strain htz1 0.756 | S. cerevisiae deletion strains, locus YOL147C, strain pex11, active compounds read low 0.976 | S. cerevisiae deletion strains, locus YOR001W, strain rrp6, active compounds read low 0.989 | S. cerevisiae deletion strains, locus YOR061W, strain CKA2, active compounds read low 1.01 | S. cerevisiae deletion strains, locus YOR069W, strain VPS5, active compounds read low 1.01 | S. cerevisiae deletion strains, locus YOR070C, strain gyp1, active compounds read low 0.987 | S. cerevisiae deletion strains, locus YOR080W, strain dia2, active compounds read low 0.987 | S. cerevisiae deletion strains, locus YOR083W, strain WHI5 (second series), active compounds read low 0.979 | S. cerevisiae deletion strains, locus YOR083W, strain WHI5, active compounds read low 0.99 | S. cerevisiae deletion strains, locus YOR106W, strain vam3, active compounds read low 0.981 | S. cerevisiae deletion strains, locus YOR136W, strain idh2, active compounds read low 0.977 | S. cerevisiae deletion strains, locus YOR144C, strain elg1, active compounds read low 0.976 | S. cerevisiae deletion strains, locus YOR184W, strain ser1, active compounds read low 0.975 | S. cerevisiae deletion strains, locus YOR231W, strain MKK1, active compounds read low 1.01 | S. cerevisiae deletion strains, locus YOR265W, strain rbl2, active compounds read low 0.987 | S. cerevisiae deletion strains, locus YOR270C, strain vph1, active compounds read low 0.974 | S. cerevisiae deletion strains, locus YOR290C, strain snf2, active compounds read low 0.996 | S. cerevisiae deletion strains, locus YOR316C, strain cot1, active compounds read low 0.99 | S. cerevisiae deletion strains, locus YPL051W, strain arl3, active compounds read low 0.985 | S. cerevisiae deletion strains, locus YPL055C, strain LGE1, active compounds read low 1.01 and 0.996 | S. cerevisiae deletion strains, locus YPL078C, strain atp4, active compounds read low 0.978 | S. cerevisiae deletion strains, locus YPL106C, strain sse1, active compounds read low 0.962 | S. cerevisiae deletion strains, locus YPL240C, strain hsp82, active compounds read low 0.987 | S. cerevisiae deletion strains, locus YPL241C, strain CIN2, active compounds read low 1.01 and 0.997 | S. cerevisiae deletion strains, locus YPL256C, strain CLN2, active compounds read low 0.996 | S. cerevisiae deletion strains, locus YPR119W, strain clb2, active compounds read low 0.969 | S. cerevisiae deletion strains, locus YPR141C, strain kar3, active compounds read low 0.99 | S. cerevisiae deletion strains, locus YPR163C, strain tif3, active compounds read low 0.979 | S. cerevisiae deletion strains, locus YPR167C, strain met16, active compounds read low 0.975 | S. cerevisiae deletion strains, strain wtn01, active compounds read low 0.969 | S. cerevisiae strains, strain wild type, active compounds read low 1
